SMILES strings stand for the structures. Calls of active or inactive are those of the source.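 How the source made its calls, unless noted: active means fluorescence slope after compound addition differing from the mean of all screened samples at 99.7% confidence, in either direction; inactive means the rest.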

The nature of assay [1]: inhibitors of TNFa-induced NFkB p65 translocation, primary screen, imaging, HUVEC, MLSMR starter and 10KST1 sets (AID 438;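 active means inhibition above 20% together with a positive visual image hit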;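 further: compound added about 3h40 before a 20 min TNFalpha stimulation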;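 on inhibition: signal is the nuclear over cytoplasmic p65 intensity ratio per well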). As to conditions: HUVEC TNFa-induced p65 nuclear translocation; cell count: measured here: nuclei count (cytotoxicity indicator), at 2.08 µM; inhibition: at 2 µM, stronger effect = higher value, 0% TNFa-plus-vehicle, 100% no-TNFa wells.
Assay [2] in a line: inhibitors of mutant huntingtin aggregation, primary screen, imaging, exon1htt(103Q)mCFP cells, high-content imaging (AID 483;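 active means visual image review flags a hit and inhibition of aggregation exceeds 20%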;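 further: compound exposure lasted 3 days before fixation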;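 on nuclei count: percent of the per-plate median nuclei count of sample wells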). Conditions: exon1htt(103Q)mCFP cell line, aggregate imaging, at 2 µM; inhibition of aggregation: stronger effect = higher value; nuclei count: measured here: cell count, toxicity.
Assay [3] in a line: inhibitors of E-selectin induction by TNFa, primary screen, imaging, HUVEC, immunofluorescence, MLSMR starter and 10KST1 sets (AID 487;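 active means visually confirmed hit in the image check and inhibition above 20%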;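 on inhibition: signal is fraction of cell area covered by stained E-selectin grains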;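 on nuclei count: 100% = median nuclei count of all wells on the same plate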). As to conditions: HUVEC TNFalpha-induced E-selectin immunofluorescence imaging, at 2 µM; inhibition: stronger effect = higher value; nuclei count: measured here: cell number, toxicity.
Assay [4] deals with Voltage-gated potassium channel subunit beta-2 (Rattus norvegicus) (UniProt P62483). Briefly: KvBeta enzyme negative modulators, primary screen, biochemical, NADPH fluorescence (AID 622;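 active means fluorescence slope higher than the sample average by over 3 SD, cut at about -0.22 in these data, passing the limit was not always enough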;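 further: slope of raw intensity against log time taken from 70 to 1610 s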). As to conditions: recombinant KvBeta, 4-cyanobenzaldehyde reduction, at 10 µM, stronger effect = higher value.
Chain of Voltage-gated potassium channel subunit beta-2 (Rattus norvegicus) (P62483 whole entry, looked up): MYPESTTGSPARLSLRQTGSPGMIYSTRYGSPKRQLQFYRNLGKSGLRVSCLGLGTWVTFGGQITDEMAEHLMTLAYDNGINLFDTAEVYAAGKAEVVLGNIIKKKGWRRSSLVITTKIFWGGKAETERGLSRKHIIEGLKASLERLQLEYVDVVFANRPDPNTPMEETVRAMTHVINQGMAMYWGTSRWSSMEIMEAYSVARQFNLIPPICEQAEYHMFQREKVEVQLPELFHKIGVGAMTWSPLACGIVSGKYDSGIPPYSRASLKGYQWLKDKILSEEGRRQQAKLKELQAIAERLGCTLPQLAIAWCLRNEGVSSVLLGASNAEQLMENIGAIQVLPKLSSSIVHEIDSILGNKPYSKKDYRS
The target is the same in assay [5]. In words: KvBeta positive modulators, primary screen, biochemical, NADPH fluorescence (AID 623;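 active means NADPH fluorescence slope more negative than the mean of all samples by about 3 SD, 99.7% confidence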;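 further: fluorescence intensity change per second fitted from 20 to 320 s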). As to conditions: Recombinant KvBeta, NADPH fluorescence decrease slope, 10 min; at 10 µM; stronger effect = lower value.
Assay [6] has as its target Alpha-2C adrenergic receptor (Homo sapiens) (UniProt P18825). Briefly: modulators of alpha2C/GIRK thallium flux, primary screen, cell-based, HEK293 alpha2C/GIRK1/2 (AID 624).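 Further: slope of fluorescence ratio to pre-addition baseline per second over 15 to 24 s.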 As to conditions: thallium flux BTC fluorescence, at 10 µM, actives lie on both sides.
The nature of assay [7]: inhibitors of Sendai virus-induced IRF3 signaling, primary screen, TLR/RLR signaling modifier project, cell-based, Sendai virus stimulus, luciferase, 10K MLSCN set (AID 602276;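 active means inhibition at or above 50% at 10 µM; inactive means inhibition below 50%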;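 further: firefly luciferase from ISG56 promoter only with Renilla not read in this screen; 0% = Sendai virus plus DMSO and 100% = medium plus DMSO without virus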). As to conditions: HEK293 RL24 IRF3 luciferase reporter, at 10 µM, stronger effect = higher value.
A short description of assay [8]: inhibitors of poly I:C-induced TLR3 signaling, primary screen, cell-based, poly I:C stimulus, luciferase, 10K MLSCN set (AID 602277;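 active means inhibition of the reporter signal at or above 50%; inactive means inhibition below 50%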). Conditions: HEK293-TLR3 RL24 IRF3 luciferase reporter, at 10 µM, stronger effect = higher value.

Chain of Alpha-2C adrenergic receptor (Homo sapiens) (P18825 whole entry, looked up): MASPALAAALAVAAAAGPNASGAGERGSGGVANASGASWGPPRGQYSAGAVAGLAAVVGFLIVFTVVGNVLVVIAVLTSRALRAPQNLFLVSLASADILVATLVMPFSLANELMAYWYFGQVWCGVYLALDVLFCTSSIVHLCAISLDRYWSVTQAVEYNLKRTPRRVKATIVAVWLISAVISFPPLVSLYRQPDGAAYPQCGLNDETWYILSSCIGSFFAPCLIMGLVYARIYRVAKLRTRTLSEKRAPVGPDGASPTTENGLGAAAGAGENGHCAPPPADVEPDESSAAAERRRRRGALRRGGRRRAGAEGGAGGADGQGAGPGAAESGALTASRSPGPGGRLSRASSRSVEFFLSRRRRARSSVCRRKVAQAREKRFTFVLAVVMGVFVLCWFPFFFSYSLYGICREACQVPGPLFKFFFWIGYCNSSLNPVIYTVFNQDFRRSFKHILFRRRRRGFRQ

Turning to `Cc1ccccc1-n1nnc2c(=O)oc3ccccc3c21`, the cell count in assay [1] came to 345. Moreover, the inhibition was -1.6% (inactive) in assay [1], -83% (inactive) in assay [3], 12.8% (inactive) in assay [7] and 26.7% (inactive) in assay [8]. Further, in assay [2], the inhibition of aggregation is 20.9% (inactive). Also, the nuclei count amounted to 98.5% in assay [2] and 96.8% in assay [3]. For the same molecule, in assay [4], the fluorescence slope was -0.347 (inactive). Further, in assay [5], the NADPH fluorescence slope was -3.7e-05 (inactive). The slope in assay [6] is 0.00409 (inactive).
Take `Cc1ccc2c(c1)N(CC(=O)N1CCCCC1c1cccnc1)C(=O)CO2` (centres undefined): in assay [1], the cell count came out at 442. For the same molecule, the inhibition in assay [1] is 2.2% (inactive); in assay [3] it was -48.3% (inactive); in assay [7] it was -2.12% (inactive); in assay [8] it was 17.4% (inactive). Further, the inhibition of aggregation in assay [2] is 4.1% (inactive). Further, the nuclei count in assay [2] and in assay [3] was 104% each time. Besides, the fluorescence slope in assay [4] was -0.345 (inactive). Besides, the NADPH fluorescence slope in assay [5] was -6.9e-05 (inactive). Further, in assay [6], the slope is 0.0057 (inactive).
For `CC1(C)CC(=O)N(CC(=O)NCc2ccccc2)c2ccccc2S1(=O)=O`, the cell count in assay [1] is 807. Moreover, the inhibition in assay [1] is -1.7% (inactive); in assay [3] it was -20% (inactive); in assay [7], 12.3% (inactive); in assay [8], 20.7% (inactive). Moreover, the inhibition of aggregation in assay [2] was -7.8% (inactive). The nuclei count stood at 123% in assay [2] and 120% in assay [3]. Also, in assay [4], the fluorescence slope was -0.602 (inactive). Also, the NADPH fluorescence slope in assay [5] was 1.2e-05 (inactive). Further, the slope in assay [6] was 0.00666 (inactive).
With `O=C(Nc1nonc1NC(=O)C1CCCCC1)C1CCCCC1`, the cell count in assay [1] stood at 396. Moreover, the inhibition in assay [1] is 10.2% (inactive); in assay [3] it was -71.5% (inactive); in assay [7], 13.6% (inactive); in assay [8], 22.8% (inactive). For the same molecule, the inhibition of aggregation in assay [2] was -7.6% (inactive). Further, the nuclei count in assay [2] came out at 108%; in assay [3], 127%. For the same molecule, the fluorescence slope in assay [4] was -0.473 (inactive). Also, in assay [5], the NADPH fluorescence slope was 3.9e-06 (inactive). Also, in assay [6], the slope was 0.00459 (inactive).
For the molecule `CCOC(=O)N1CCN(C(=O)CN2C(=O)COc3ccc(C)cc32)CC1`, the cell count in assay [1] was found to be 590. The inhibition in assay [1] was 1.5% (inactive); in assay [3], -64.6% (inactive); in assay [7], 7.89% (inactive); in assay [8], 29.7% (inactive). In addition, the inhibition of aggregation in assay [2] was 9.7% (inactive). The nuclei count in assay [2] was found to be 98.6%; in assay [3], 107%. Further, in assay [4], the fluorescence slope was -0.364 (inactive). The NADPH fluorescence slope in assay [5] was -3.7e-05 (inactive). For the same molecule, the slope in assay [6] is 0.00215 (inactive).
`C/C(=N\O)C(C)/[N+]([O-])=C/c1nc(C)c(C)n1O` (centres undefined): in assay [1], the cell count was 611. The inhibition in assay [1] is 0.2% (inactive); in assay [3] it was 5.3% (inactive); in assay [7] it was 15.5% (inactive); in assay [8] it was 20.8% (inactive). In addition, in assay [2], the inhibition of aggregation is 12% (inactive). In addition, the nuclei count was 106% in assay [2] and 98.3% in assay [3]. Further, in assay [4], the fluorescence slope is -0.492 (inactive). In assay [5], the NADPH fluorescence slope was -7.2e-05 (inactive). In addition, the slope in assay [6] is 0.00463 (inactive).
On to `CCCCCSc1nc2c(cnn2-c2ccccc2)c(=O)[nH]1`, for which the cell count in assay [1] was 241. Further, the inhibition in assay [1] was -4.9% (inactive); in assay [3] it was -35.9% (inactive); in assay [7], 11.4% (inactive); in assay [8], 27.5% (inactive). The inhibition of aggregation in assay [2] is -3.4% (inactive). In addition, the nuclei count in assay [2] stood at 100%; in assay [3], 125%. Besides, the fluorescence slope in assay [4] is -0.399 (inactive). Besides, in assay [5], the NADPH fluorescence slope is -5.4e-05 (inactive). In assay [6], the slope is 0.00382 (inactive).
`c1ccc(CCNc2ccc3nncn3n2)cc1`: the cell count in assay [1] was determined as 593. Moreover, the inhibition is 5.8% (inactive) in assay [1], -9.2% (inactive) in assay [3], 6.01% (inactive) in assay [7] and 12.8% (inactive) in assay [8]. Further, the inhibition of aggregation in assay [2] is -3.1% (inactive). For the same molecule, the nuclei count in assay [2] is 106%; in assay [3], 121%. Moreover, the fluorescence slope in assay [4] was -0.501 (inactive). In addition, the NADPH fluorescence slope in assay [5] was -2.4e-05 (inactive). The slope in assay [6] is 0.00573 (inactive).
In the case of `CCCNC(=O)c1ccccc1C(=O)NCCC`, the cell count in assay [1] came out at 386. For the same molecule, the inhibition in assay [1] is -1.6% (inactive); in assay [3] it was -3.9% (inactive); in assay [7] it was 15.6% (inactive); in assay [8] it was 18% (inactive). Also, the inhibition of aggregation in assay [2] is 23.1% (inactive). Besides, the nuclei count was found to be 94.4% in assay [2] and 115% in assay [3]. In addition, the fluorescence slope in assay [4] was -0.53 (inactive). In addition, in assay [5], the NADPH fluorescence slope is 0.000133 (inactive). Besides, in assay [6], the slope was 0.00613 (inactive).
`COc1cc(C(=O)Nc2cc(C)ccn2)cc(OC)c1OC`: the cell count in assay [1] turned out to be 298. The inhibition in assay [1] was -1.9% (inactive); in assay [3], -87% (inactive); in assay [7], -4.57% (inactive); in assay [8] it was 7.2% (inactive). In addition, the inhibition of aggregation in assay [2] is 4.3% (inactive). The nuclei count in assay [2] is 98.4%; in assay [3] it was 113%. In assay [4], the fluorescence slope was -0.472 (inactive). Moreover, the NADPH fluorescence slope in assay [5] was 3.1e-06 (inactive). The slope in assay [6] was 0.00568 (inactive).
Regarding `Cc1c(C)n(C)c2ccc(C(=O)NCc3cccs3)cc12`, the cell count in assay [1] stood at 461. The inhibition in assay [1] is -9.2% (inactive); in assay [3], 11.8% (inactive); in assay [7], -5.31% (inactive); in assay [8], -32.8% (inactive). The inhibition of aggregation in assay [2] is 19.4% (inactive). Further, the nuclei count in assay [2] stood at 83.8%; in assay [3] it was 93.5%. For the same molecule, in assay [4], the fluorescence slope was -0.505 (inactive). In assay [5], the NADPH fluorescence slope was -3e-05 (inactive). Further, in assay [6], the slope was 0.00486 (inactive).
With `CN1CCN(C(=O)c2ccc3c(=O)n(CCc4ccccc4)c(=S)[nH]c3c2)CC1`, in assay [1], the cell count worked out at 551. In addition, the inhibition in assay [1] is -13.1% (inactive); in assay [3], -44.1% (inactive); in assay [7], 4.3% (inactive); in assay [8] it was 23.3% (inactive). Also, the inhibition of aggregation in assay [2] was -0.8% (inactive). Further, the nuclei count in assay [2] was determined as 77%; in assay [3], 98.9%. The fluorescence slope in assay [4] is -0.459 (inactive). In addition, in assay [5], the NADPH fluorescence slope was 5.7e-06 (inactive). In assay [6], the slope was 0.00697 (inactive).
Take `CCOC(=O)c1sc(Nc2nc3c(OC)cccc3s2)nc1C`: in assay [1], the cell count was determined as 435. Besides, the inhibition was 2.2% (inactive) in assay [1], -20.5% (inactive) in assay [3], -1.57% (inactive) in assay [7] and -60.9% (inactive) in assay [8]. Further, in assay [2], the inhibition of aggregation was -20.1% (inactive). In addition, the nuclei count was 106% in assay [2] and 101% in assay [3]. Also, in assay [4], the fluorescence slope is -0.351 (inactive). The NADPH fluorescence slope in assay [5] is 2.5e-05 (inactive). The slope in assay [6] was 0.00775 (inactive).
In the case of `COc1ccc(CN(CC(=O)NCC2CCCO2)C(=O)CNS(=O)(=O)c2ccc(C)cc2)cc1` (centres undefined), in assay [1], the cell count was 589. Also, the inhibition is -20.2% (inactive) in assay [1], -52.4% (inactive) in assay [3], 9.43% (inactive) in assay [7] and 3.49% (inactive) in assay [8]. In addition, in assay [2], the inhibition of aggregation is -5.2% (inactive). Moreover, the nuclei count in assay [2] is 119%; in assay [3] it was 92.4%. For the same molecule, the fluorescence slope in assay [4] was 0.012 (inactive). In addition, the NADPH fluorescence slope in assay [5] was -3.8e-05 (inactive). Besides, the slope in assay [6] was 0.00362 (inactive).
